{"source": "PubChem BioAssay AID1851", "about": "(National Center for Advancing Translational Sciences (NCATS), 2009)", "note": "About 2,600 (16%) of roughly 16,000 compounds were called active. About 20% were inconclusive and are not listed. Calls follow the shape of the dose curve; as a rule, active = well fitted curve in the direction sought with a large enough effect; inconclusive = small, poorly fitted or top-dose-only effect, or effect the other way; inactive = no such curve, though single readings can be large or run the other way. Not all results are given here. The source holds several records for some structures; these can differ, active in one and inactive in another. % is scaled to controls: 0 for no effect and ±100 for the full control effect.", "data": [{"biological_target": "Cytochrome P450 2D6 (Homo sapiens) (UniProt P10635)", "sequence (P10635 whole entry, looked up)": "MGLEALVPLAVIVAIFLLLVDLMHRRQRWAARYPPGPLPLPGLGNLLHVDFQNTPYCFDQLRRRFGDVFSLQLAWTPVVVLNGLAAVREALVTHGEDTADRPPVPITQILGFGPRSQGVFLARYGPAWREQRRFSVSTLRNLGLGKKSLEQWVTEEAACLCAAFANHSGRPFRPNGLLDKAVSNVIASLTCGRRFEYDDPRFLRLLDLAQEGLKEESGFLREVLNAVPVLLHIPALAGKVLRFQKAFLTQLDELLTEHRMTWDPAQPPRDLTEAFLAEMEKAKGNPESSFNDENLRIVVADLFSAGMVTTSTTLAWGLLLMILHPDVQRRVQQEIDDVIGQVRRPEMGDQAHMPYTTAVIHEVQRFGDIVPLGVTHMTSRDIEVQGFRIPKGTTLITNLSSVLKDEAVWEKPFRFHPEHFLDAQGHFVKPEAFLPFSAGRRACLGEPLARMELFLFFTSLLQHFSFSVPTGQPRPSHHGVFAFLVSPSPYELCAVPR", "assay": "Cytochrome panel assay with activity outcomes", "conditions": "recombinant CYP, pro-luciferin dealkylation, luminescence, p450-cyp2d6; series mostly up to 57.1 µM; activity, negative = inhibition: at the top concentration", "values": [{"smiles": "CCN1CCN(c2nc(C)c3c(n2)CCCC3=O)CC1", "AC50": "inactive"}, {"smiles": "O=C(Cc1csc(Nc2nc(=S)[nH]c3ccccc23)n1)NCc1cccc(Cl)c1", "activity, negative = inhibition": "-28% (inactive)"}, {"smiles": "CCn1c(SCC(=O)c2ccc3ccccc3c2)nnc1-c1cccs1", "AC50": "14.1 µM (active)"}, {"smiles": "COc1cccc(Cn2c(NCc3cccnc3)nc3c2c(=O)n(C)c(=O)n3C)c1", "activity, negative = inhibition": "-24.9% (inactive)"}, {"smiles": "CCCC(=O)Nc1nc(-c2ccc3c(c2)CCN3S(C)(=O)=O)cs1", "activity, negative = inhibition": "-1.01% (inactive)"}, {"smiles": "O=C1CCCC=C1[C@@H](O)COCc1ccccc1", "activity, negative = inhibition": "-20.2% [at 11.4 µM] (inactive)"}, {"smiles": "CN1CCN(c2ncc3nc(-c4cn(C)c5ccccc45)c(=O)n(CCc4ccccc4)c3n2)CC1", "activity, negative = inhibition": "-18.8% (inactive)"}, {"smiles": "Cc1ccc(NS(=O)(=O)c2cc(C(=O)N3CCc4ccccc4C3)ccc2Cl)cc1", "activity, negative = inhibition": "-24.1% (inactive)"}, {"smiles": "Cc1cccc(-n2ncc3c(Nc4c(C)n(C)n(-c5ccccc5)c4=O)ncnc32)c1", "activity, negative = inhibition": "3.47% (inactive)"}, {"smiles": "CCOc1ccc(C(F)(F)F)cc1NC(=O)c1ccc(OC)c([N+](=O)[O-])c1", "activity, negative = inhibition": "11.2% (inactive)"}, {"smiles": "Clc1ccc(N2CCCCCC2)nn1", "activity, negative = inhibition": "-3.2% (inactive)"}, {"smiles": "CO[C@@H]1/C=C\\O[C@]2(C)Oc3c(C)c(O)c4c(O)c(cc(O)c4c3C2=O)NC(=O)/C(C)=C\\C=C/[C@H](C)[C@@H](O)[C@H](C)[C@H](O)[C@H](C)[C@H](OC(C)=O)[C@@H]1C", "activity, negative = inhibition": "11.7% [at 11.4 µM] (inactive)"}, {"smiles": "COc1ccc(C(=O)Nc2ccc(C(=O)OCC(=O)c3ccccc3)cc2)cc1", "activity, negative = inhibition": "-25.3% (inactive)"}, {"smiles": "C[C@@H](CNC(N)=O)NC(N)=O", "activity, negative = inhibition": "-3.67% [at 11.4 µM] (inactive)"}, {"smiles": "COc1ccc2c(c1)Cc1cc(N=[N+]([O-])c3ccc4c(c3)Cc3cc(OC)ccc3-4)ccc1-2", "activity, negative = inhibition": "-7.57% [at 11.4 µM] (inactive)"}, {"smiles": "Cn1cc(-c2nc3cnc(N4CCOCC4)nc3n(CCC#N)c2=O)c2ccccc21", "activity, negative = inhibition": "6.34% (inactive)"}, {"smiles": "CC(C)CCNC(=O)C12CN(Cc3ccccc3)CC1C(c1cccc([N+](=O)[O-])c1)=NO2", "note": "(stereo unspecified)", "activity, negative = inhibition": "-23.9% (inactive)"}, {"smiles": "CO[C@H]1COC(=O)C/C=C\\[C@@H](C)COC(=O)[C@H]2CCCN2C(=O)C/C=C\\[C@H]1C", "activity, negative = inhibition": "-1.87% [at 11.4 µM] (inactive)"}, {"smiles": "COc1cccc(Cn2nnc3c(=O)[nH]c(C4CCCN(C(=O)c5ccccc5Cl)C4)nc32)c1", "note": "(stereo unspecified)", "AC50": "15.8 µM (active)"}, {"smiles": "N[C@@H](C(=O)O)c1ccc(P(=O)(O)O)cc1", "AC50": "25.1 µM (active)"}, {"smiles": "COc1ccccc1-c1nc(NCc2cccs2)c2ccccc2n1", "AC50": "1 µM (active)"}, {"smiles": "CCCCC(C=O)NC(=O)C(CC(C)C)NC(=O)OCc1ccccc1", "note": "(stereo unspecified)", "activity, negative = inhibition": "-8.92% (inactive)"}, {"smiles": "COc1n[nH]c2nncnc12", "activity, negative = inhibition": "4.07% (inactive)"}, {"smiles": "O=C(c1ccco1)N1CCC2(CCCN(Cc3ccccc3)C2)CC1", "activity, negative = inhibition": "-9.7% (inactive)"}, {"smiles": "CC(C)Cn1cnc2c(Sc3c([N+](=O)[O-])ncn3C)nc(N)nc21", "activity, negative = inhibition": "8.92% [at 11.4 µM] (inactive)"}, {"smiles": "NC(=O)C[C@H](NC(=O)Cc1ccc(O)cc1O)C(=O)O", "activity, negative = inhibition": "5.57% (inactive)"}, {"smiles": "C[C@@H]1C[C@H](OC(=O)c2ccccc2O)CC(C)(C)C1", "activity, negative = inhibition": "-4.22% [at 25.6 µM] (inactive)"}, {"smiles": "Cc1ccc(C)c(-c2cc(C(=O)Nc3nccs3)c3ccccc3n2)c1", "activity, negative = inhibition": "-20.1% (inactive)"}, {"smiles": "CC1(C)CC(=O)C(CCC(=O)c2ccccc2)C(C)(C)N1", "note": "(stereo unspecified)", "AC50": "0.891 µM (active)"}, {"smiles": "Cc1noc(NS(=O)(=O)c2ccc(NC(=O)c3ccc(Br)o3)cc2)c1C", "activity, negative = inhibition": "0.162% (inactive)"}, {"smiles": "COC(=O)[C@@]1(Cc2ccc(F)cc2)[C@H]2c3cc(C(=O)N4CCCC4)n(CCc4c[nH]c5ccccc45)c3C[C@H]2CN1C(=O)c1ccccc1", "activity, negative = inhibition": "6.26% (inactive)"}, {"smiles": "N/C(CC(=O)Nc1cc(C(F)(F)F)ccc1Cl)=N\\O", "activity, negative = inhibition": "2.47% [at 11.4 µM] (inactive)"}, {"smiles": "COc1cccc(C2=NOC(C(=O)NCc3ccccn3)C2)c1", "note": "(stereo unspecified)", "activity, negative = inhibition": "-3.24% (inactive)"}, {"smiles": "CCCCCCCCCCCCCCCC(=O)NC(C)C", "activity, negative = inhibition": "0.58% (inactive)"}, {"smiles": "COc1ccc(C(=O)c2c[nH]c(C(=O)NCc3cccs3)c2)cc1", "activity, negative = inhibition": "3.32% (inactive)"}, {"smiles": "O=C(O)c1ccccc1C(=O)NNc1ccc(Cl)cc1", "activity, negative = inhibition": "11.1% (inactive)"}, {"smiles": "COCCn1c(=O)c(-c2cccs2)nc2cnc(N3CCNCC3)nc21", "activity, negative = inhibition": "-12.6% (inactive)"}, {"smiles": "COc1ccc(-c2nc3cnc(OC)nc3n(C)c2=O)cc1", "activity, negative = inhibition": "-0.979% (inactive)"}, {"smiles": "OCCCNCc1ccccn1", "activity, negative = inhibition": "12.8% [at 11.4 µM] (inactive)"}, {"smiles": "O=C(N/N=C/c1ccc2cccc(OCc3ccccc3)c2n1)c1ccc(Br)cc1", "activity, negative = inhibition": "-17% (inactive)"}, {"smiles": "CCC/C=C(\\CCC)C(NS(=O)(=O)c1cccs1)c1ccc(C(=O)OC)cc1", "note": "(stereo unspecified)", "AC50": "6.31 µM (active)"}, {"smiles": "CN(C)c1ncc2nc(-c3cc(F)cc(F)c3)c(=O)n(C[C@H]3CCCO3)c2n1", "activity, negative = inhibition": "-0.128% (inactive)"}, {"smiles": "CS(=O)(=O)Nc1ccc([N+](=O)[O-])cc1Oc1ccccc1", "activity, negative = inhibition": "-0.21% [at 25.6 µM] (inactive)"}, {"smiles": "CCNc1ncc2nc(-c3ccc(Cl)cc3)c(=O)n(C[C@H]3CCCO3)c2n1", "activity, negative = inhibition": "5.84% (inactive)"}, {"smiles": "Cc1cccc[n+]1CC(=O)Nc1ccc([N+](=O)[O-])cc1Cl", "activity, negative = inhibition": "-9.2% (inactive)"}, {"smiles": "CC[N+](CC)(CC)CC[C@](O)(c1ccccc1)C1CCCCC1", "AC50": "0.02 µM (active)"}, {"smiles": "NNc1nncc2ccccc12", "activity, negative = inhibition": "-9.84% (inactive)"}, {"smiles": "NC(=O)CN1CCN(c2nc(-c3ccc(F)cc3)cs2)CC1", "activity, negative = inhibition": "-6.06% (inactive)"}, {"smiles": "COCCn1c(=O)c(-c2ccc(Cl)cc2)nc2cnc(Oc3ccccc3)nc21", "activity, negative = inhibition": "-2% (inactive)"}, {"smiles": "Cn1c(=O)c(-c2ccccc2)nc2cnc(N3CCOCC3)nc21", "activity, negative = inhibition": "-3.69% (inactive)"}, {"smiles": "CN(C)C(=O)c1ccc(-c2cncnc2NC2CCNCC2)cc1", "activity, negative = inhibition": "-15.4% (inactive)"}, {"smiles": "O=C(Nc1ccc([N+](=O)[O-])cc1Cl)c1cc(Cl)ccc1O", "AC50": "31.6 µM (active) and inactive"}, {"smiles": "CC(=O)n1nc(-c2ccco2)nc1N", "activity, negative = inhibition": "-8.48% (inactive)"}, {"smiles": "CCc1ccccc1NC(=O)CSc1nc(-c2ccccc2)nn1C(=O)c1cccc([N+](=O)[O-])c1", "AC50": "10 µM (active)"}, {"smiles": "CCOC(=O)c1sc(C)c(C(=O)NCC(C)(C)CN(C)C)c1N", "AC50": "1.78 µM (active)"}, {"smiles": "COc1ccc(-n2c(=S)[nH]c3cc(C(=O)NCCCN4CCCC4=O)ccc3c2=O)cc1", "activity, negative = inhibition": "-6.32% (inactive)"}, {"smiles": "Cc1ccc(C(=O)CNc2nc3c(c(=O)[nH]c(=O)n3C)n2Cc2ccccc2)cc1", "activity, negative = inhibition": "-26% (inactive)"}, {"smiles": "O=C(c1ccccc1-c1nc(-c2ccccc2)no1)N1CCOCC1", "activity, negative = inhibition": "-9.18% (inactive)"}, {"smiles": "CN1CCN(c2ncc3nc(-c4ccc(F)cc4)c(=O)n(Cc4cccs4)c3n2)CC1", "activity, negative = inhibition": "-9.25% (inactive)"}, {"smiles": "[Cu].[O-]/N=C1/C(=[OH+])Nc2ccccc21.[O-]Nc1c(O)[nH]c2ccccc12", "activity, negative = inhibition": "-7.87% [at 11.4 µM] (inactive)"}, {"smiles": "Nc1nc2c(ncn2[C@@H]2C=C[C@@H](CO)C2)c(=O)[nH]1", "activity, negative = inhibition": "4.55% [at 11.4 µM] (inactive)"}, {"smiles": "FC(F)(F)c1ccccc1-c1cncnc1NCCc1cnc[nH]1", "AC50": "12.6 µM (active)"}, {"smiles": "COCCNC(=O)CSc1nc2ccc(N3CCOCC3)cc2c(=O)n1Cc1ccc(OC)cc1", "activity, negative = inhibition": "-6.47% (inactive)"}, {"smiles": "Cc1ccc(/C=N/NC(=O)CSc2nc3ccccc3n2C)s1", "AC50": "7.08 µM (active)"}, {"smiles": "N#Cc1c(-c2ccccc2)ccnc1Oc1ccccc1", "activity, negative = inhibition": "-8.61% (inactive)"}, {"smiles": "COc1cccc(CNCc2ccc(SC)cc2)c1OC", "AC50": "3.16 µM (active)"}]}]}
